# Experiments:
# Assay in all cases: DAPPL (digital affinity profiling via proximity ligation, sequencing); 10 mM Tris-HCl pH 7.5, 50 mM NaCl, 1 mM DTT, 4% glycerol, room temperature, 30 min; GST-TFs on glutathione beads, 16-mer random dsDNA library, 0.1% formaldehyde crosslink after washing; high values mean tight binding
# [1] = biological target: T1, FLI1 (Homo sapiens, UniProt Q01543 1-452); conditions: protein: recombinant; tags: N-terminal GST; dsDNA, one strand shown
# T1 sequence: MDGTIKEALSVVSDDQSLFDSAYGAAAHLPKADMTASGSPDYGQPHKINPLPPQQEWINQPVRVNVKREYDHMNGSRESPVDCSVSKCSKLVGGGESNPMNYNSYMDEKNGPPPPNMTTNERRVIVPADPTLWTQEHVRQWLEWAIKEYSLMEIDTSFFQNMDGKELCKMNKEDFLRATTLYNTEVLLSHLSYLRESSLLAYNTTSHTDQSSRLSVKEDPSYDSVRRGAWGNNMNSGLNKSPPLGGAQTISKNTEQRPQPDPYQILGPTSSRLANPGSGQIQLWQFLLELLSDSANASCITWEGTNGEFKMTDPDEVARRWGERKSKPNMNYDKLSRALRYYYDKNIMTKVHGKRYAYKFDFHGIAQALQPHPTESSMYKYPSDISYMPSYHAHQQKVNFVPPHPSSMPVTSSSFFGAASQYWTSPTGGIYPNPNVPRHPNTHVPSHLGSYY
# Method in brief: (§1)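 Pools were built from human transcription factors expressed in yeast as GST fusions, captured on glutathione beads and DNA-barcoded, along with a tag-only sample. Incubation with 200 nmole of a 16-mer random double-stranded DNA library lasted 30 min at room temperature in Tris/NaCl/DTT/glycerol buffer, and was followed by washing, 0.1% formaldehyde crosslinking, proximity ligation, PCR amplification and Illumina NextSeq500 sequencing. Binding signal is the quotient of each hexamer's read frequency for a factor and its frequency for the tag-only sample.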
# [2] = biological target: T2, ELK1 (Homo sapiens, UniProt P19419 1-428); conditions: protein: recombinant; tags: N-terminal GST; dsDNA, one strand shown
# T2 sequence: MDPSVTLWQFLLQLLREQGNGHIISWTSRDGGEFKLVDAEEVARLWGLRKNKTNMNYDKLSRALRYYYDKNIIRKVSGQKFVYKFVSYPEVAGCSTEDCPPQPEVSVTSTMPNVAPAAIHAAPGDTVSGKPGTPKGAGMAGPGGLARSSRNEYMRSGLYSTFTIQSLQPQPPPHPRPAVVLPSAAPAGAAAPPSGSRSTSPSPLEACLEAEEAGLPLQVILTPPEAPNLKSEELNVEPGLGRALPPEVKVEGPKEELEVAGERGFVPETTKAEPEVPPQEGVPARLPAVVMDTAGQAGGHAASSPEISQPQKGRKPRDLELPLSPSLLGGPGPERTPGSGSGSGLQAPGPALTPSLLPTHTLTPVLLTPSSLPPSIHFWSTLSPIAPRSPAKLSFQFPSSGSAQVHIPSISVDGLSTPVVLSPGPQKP
# Method in brief: as §1
# [3] = biological target: T3, GABPA (Homo sapiens, UniProt Q06546 1-454); conditions: protein: recombinant; tags: N-terminal GST; dsDNA, one strand shown
# T3 sequence: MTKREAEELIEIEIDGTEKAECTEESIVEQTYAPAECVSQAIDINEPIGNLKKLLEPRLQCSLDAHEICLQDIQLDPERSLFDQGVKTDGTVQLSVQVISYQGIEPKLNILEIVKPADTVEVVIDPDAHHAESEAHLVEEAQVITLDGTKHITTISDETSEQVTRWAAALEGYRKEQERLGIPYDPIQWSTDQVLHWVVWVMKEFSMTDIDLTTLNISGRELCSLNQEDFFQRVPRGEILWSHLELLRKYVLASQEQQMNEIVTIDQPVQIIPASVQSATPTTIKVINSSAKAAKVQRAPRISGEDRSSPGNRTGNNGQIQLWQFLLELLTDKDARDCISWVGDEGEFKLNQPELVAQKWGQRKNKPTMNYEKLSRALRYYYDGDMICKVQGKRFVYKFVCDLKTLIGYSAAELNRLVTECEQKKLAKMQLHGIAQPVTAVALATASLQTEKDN
# Method in brief: as §1
# [4] = biological target: T4, ERG (Homo sapiens, UniProt P11308 1-479); conditions: protein: recombinant; tags: N-terminal GST; dsDNA, one strand shown
# T4 sequence: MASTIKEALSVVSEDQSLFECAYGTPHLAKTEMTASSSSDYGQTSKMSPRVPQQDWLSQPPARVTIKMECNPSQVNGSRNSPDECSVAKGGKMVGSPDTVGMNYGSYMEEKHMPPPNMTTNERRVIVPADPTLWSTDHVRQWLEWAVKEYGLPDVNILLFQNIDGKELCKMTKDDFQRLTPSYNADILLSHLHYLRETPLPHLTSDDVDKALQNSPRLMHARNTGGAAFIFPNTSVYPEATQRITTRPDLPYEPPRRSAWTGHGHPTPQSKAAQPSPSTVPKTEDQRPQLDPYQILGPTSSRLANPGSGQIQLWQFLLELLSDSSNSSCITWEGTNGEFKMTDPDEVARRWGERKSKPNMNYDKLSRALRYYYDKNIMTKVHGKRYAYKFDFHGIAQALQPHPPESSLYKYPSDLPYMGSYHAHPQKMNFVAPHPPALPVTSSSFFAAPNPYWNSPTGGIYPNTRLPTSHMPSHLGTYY
# Method in brief: as §1
# [5] = biological target: ELF1 (Homo sapiens, UniProt P32519 1-619); conditions: protein: recombinant; tags: N-terminal GST; dsDNA, one strand shown
# Method in brief: as §1
# [6] = biological target: T5, EHF (Homo sapiens, UniProt Q9NZC4 1-300); conditions: protein: recombinant; tags: N-terminal GST; dsDNA, one strand shown
# T5 sequence: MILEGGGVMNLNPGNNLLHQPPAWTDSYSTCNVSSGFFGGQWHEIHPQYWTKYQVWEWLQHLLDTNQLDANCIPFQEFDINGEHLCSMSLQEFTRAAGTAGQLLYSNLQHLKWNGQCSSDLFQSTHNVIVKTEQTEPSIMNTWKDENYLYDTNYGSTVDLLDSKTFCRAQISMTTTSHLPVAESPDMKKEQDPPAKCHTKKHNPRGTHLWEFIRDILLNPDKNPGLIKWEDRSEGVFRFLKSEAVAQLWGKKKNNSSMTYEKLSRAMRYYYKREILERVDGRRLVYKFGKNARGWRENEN
# Method in brief: as §1
# [7] = biological target: SPI1 (Homo sapiens, UniProt P17947 1-270); conditions: protein: recombinant; tags: N-terminal GST; dsDNA, one strand shown
# Method in brief: as §1
# [8] = biological target: SPIB (Homo sapiens, UniProt Q01892 1-262); conditions: protein: recombinant; tags: N-terminal GST; dsDNA, one strand shown
# Method in brief: as §1
# [9] = biological target: T6, ELK3 (Homo sapiens, UniProt P41970 1-407); conditions: protein: recombinant; tags: N-terminal GST; dsDNA, one strand shown
# T6 sequence: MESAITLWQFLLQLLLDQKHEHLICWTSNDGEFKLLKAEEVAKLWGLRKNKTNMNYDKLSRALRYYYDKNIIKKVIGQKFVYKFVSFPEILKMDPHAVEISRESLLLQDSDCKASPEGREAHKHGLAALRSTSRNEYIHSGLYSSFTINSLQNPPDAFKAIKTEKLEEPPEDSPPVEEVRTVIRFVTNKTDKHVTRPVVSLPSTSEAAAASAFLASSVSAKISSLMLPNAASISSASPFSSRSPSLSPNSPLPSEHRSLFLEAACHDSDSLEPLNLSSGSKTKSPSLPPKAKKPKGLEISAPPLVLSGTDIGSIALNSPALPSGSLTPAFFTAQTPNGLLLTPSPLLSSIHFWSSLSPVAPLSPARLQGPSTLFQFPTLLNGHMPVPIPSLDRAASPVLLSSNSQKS
# Method in brief: as §1
# [10] = biological target: T7, FEV (Homo sapiens, UniProt Q99581 1-238); conditions: protein: recombinant; tags: N-terminal GST; dsDNA, one strand shown
# T7 sequence: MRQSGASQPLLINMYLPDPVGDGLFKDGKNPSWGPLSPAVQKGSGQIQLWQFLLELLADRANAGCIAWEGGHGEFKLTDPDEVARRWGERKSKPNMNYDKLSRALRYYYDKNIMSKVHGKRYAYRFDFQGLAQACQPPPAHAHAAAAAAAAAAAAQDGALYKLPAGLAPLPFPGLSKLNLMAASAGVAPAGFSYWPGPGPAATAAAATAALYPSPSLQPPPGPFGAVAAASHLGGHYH
# Method in brief: as §1
# [11] = biological target: ETV5 (Homo sapiens, UniProt P41161 1-510); conditions: protein: recombinant; tags: N-terminal GST; dsDNA, one strand shown
# Method in brief: as §1
# [12] = biological target: HSF1 (Homo sapiens, UniProt Q00613 1-529); conditions: protein: recombinant; tags: N-terminal GST; chain copies: 3; dsDNA, one strand shown
# Method in brief: as §1
# [13] = biological target: T8, SPIC (Homo sapiens, UniProt Q8N5J4 1-248); conditions: protein: recombinant; tags: N-terminal GST; dsDNA, one strand shown
# T8 sequence: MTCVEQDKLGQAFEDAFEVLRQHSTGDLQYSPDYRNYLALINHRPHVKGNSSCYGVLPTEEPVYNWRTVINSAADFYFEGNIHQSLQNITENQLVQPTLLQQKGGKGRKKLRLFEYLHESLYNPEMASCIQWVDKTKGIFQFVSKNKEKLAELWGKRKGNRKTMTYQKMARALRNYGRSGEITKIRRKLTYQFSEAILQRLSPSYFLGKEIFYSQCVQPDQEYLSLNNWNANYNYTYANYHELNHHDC
# Method in brief: as §1
# [14] = biological target: ELF4 (Homo sapiens, UniProt Q99607 1-663); conditions: protein: recombinant; tags: N-terminal GST; dsDNA, one strand shown
# Method in brief: as §1
# [15] = biological target: T9, ELK4 (Homo sapiens, UniProt P28324-2 1-405); conditions: protein: recombinant; tags: N-terminal GST; dsDNA, one strand shown
# T9 sequence: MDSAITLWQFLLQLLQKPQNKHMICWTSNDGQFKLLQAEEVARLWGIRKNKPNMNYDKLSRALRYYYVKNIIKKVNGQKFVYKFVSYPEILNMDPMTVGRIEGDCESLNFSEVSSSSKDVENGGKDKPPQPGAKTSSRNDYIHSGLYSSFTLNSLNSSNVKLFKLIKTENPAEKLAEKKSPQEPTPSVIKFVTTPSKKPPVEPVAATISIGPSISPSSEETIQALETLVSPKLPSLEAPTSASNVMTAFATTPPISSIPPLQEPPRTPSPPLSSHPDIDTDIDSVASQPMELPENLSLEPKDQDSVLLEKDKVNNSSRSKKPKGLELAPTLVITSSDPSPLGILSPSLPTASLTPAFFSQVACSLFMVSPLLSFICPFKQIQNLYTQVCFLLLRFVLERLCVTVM
# Method in brief: as §1
# [16] = biological target: T10, ETV2 (Homo sapiens, UniProt O00321 1-342); conditions: protein: recombinant; tags: N-terminal GST; dsDNA, one strand shown
# T10 sequence: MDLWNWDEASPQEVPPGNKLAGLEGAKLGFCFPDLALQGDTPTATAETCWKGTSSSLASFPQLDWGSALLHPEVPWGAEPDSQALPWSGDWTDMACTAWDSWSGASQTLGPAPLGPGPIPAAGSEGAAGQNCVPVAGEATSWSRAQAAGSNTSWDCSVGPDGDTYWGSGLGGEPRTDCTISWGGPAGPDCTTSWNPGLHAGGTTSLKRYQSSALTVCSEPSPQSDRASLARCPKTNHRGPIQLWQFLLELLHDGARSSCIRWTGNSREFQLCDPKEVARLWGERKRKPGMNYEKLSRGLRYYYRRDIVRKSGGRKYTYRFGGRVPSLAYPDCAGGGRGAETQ
# Method in brief: as §1
# [17] = biological target: T11, ELF3 (Homo sapiens, UniProt P78545 1-371); conditions: protein: recombinant; tags: N-terminal GST; dsDNA, one strand shown
# T11 sequence: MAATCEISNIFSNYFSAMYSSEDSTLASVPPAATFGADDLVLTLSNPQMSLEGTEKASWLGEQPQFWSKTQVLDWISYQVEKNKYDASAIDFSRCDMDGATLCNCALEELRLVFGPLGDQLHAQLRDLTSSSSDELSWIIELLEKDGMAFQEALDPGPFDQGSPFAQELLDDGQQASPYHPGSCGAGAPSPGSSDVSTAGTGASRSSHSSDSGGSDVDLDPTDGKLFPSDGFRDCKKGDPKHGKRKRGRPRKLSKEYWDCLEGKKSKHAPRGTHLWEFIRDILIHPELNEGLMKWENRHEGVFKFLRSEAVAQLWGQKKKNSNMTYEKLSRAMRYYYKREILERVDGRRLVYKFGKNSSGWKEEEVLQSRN
# Method in brief: as §1
# [18] = biological target: CRX (Homo sapiens, UniProt O43186 1-299); conditions: protein: recombinant; tags: N-terminal GST; dsDNA, one strand shown
# Method in brief: as §1
# [19] = biological target: ETV1 (Homo sapiens, UniProt P50549 1-477); conditions: protein: recombinant; tags: N-terminal GST; dsDNA, one strand shown
# Method in brief: as §1
# ETV1, sequence (P50549 whole entry): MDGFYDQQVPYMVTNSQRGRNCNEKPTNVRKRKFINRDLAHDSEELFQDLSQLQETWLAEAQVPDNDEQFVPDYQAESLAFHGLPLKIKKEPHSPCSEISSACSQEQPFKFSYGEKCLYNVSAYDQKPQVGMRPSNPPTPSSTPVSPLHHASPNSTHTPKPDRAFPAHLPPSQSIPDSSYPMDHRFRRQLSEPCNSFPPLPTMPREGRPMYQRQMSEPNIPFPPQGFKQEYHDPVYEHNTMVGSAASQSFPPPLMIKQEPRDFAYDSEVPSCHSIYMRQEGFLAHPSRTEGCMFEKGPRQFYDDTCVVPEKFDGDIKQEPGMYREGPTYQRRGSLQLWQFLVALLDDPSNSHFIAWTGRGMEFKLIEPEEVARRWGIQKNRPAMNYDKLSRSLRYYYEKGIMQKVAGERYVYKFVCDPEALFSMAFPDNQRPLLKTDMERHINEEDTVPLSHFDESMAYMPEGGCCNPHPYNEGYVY
# ETV5, sequence (P41161 whole entry): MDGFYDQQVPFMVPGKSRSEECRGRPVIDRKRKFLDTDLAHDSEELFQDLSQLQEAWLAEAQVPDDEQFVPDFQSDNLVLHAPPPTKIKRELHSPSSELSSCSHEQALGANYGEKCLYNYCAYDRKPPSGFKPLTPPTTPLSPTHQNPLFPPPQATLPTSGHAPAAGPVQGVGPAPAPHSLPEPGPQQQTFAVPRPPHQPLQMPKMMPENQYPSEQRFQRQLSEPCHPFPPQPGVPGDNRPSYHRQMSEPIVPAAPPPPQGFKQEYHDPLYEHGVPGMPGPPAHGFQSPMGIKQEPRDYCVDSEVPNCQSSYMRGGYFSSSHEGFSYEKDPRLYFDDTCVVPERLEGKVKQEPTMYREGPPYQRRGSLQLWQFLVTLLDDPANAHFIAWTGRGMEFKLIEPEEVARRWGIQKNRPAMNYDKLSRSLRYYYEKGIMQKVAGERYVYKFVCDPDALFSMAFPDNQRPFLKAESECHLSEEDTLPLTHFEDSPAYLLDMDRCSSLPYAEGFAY
# ELF4, sequence (Q99607 whole entry): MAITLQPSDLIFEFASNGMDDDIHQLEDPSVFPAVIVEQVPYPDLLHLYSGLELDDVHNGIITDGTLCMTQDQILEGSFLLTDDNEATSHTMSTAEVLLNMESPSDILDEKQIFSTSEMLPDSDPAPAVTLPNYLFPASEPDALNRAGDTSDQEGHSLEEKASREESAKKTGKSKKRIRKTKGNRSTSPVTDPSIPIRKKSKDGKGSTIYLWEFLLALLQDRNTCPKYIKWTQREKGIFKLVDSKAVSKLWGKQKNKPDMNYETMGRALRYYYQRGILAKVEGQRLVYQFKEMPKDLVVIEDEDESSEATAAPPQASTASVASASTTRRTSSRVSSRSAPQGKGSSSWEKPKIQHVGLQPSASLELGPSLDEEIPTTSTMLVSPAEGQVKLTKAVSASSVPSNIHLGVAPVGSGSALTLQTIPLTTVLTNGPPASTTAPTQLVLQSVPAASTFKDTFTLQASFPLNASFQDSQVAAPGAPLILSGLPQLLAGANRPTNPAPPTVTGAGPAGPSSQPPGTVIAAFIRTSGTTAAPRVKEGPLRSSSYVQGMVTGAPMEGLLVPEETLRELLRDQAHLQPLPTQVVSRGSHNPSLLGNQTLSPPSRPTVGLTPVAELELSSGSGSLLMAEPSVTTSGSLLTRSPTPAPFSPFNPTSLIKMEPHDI
# CRX, sequence (O43186 whole entry): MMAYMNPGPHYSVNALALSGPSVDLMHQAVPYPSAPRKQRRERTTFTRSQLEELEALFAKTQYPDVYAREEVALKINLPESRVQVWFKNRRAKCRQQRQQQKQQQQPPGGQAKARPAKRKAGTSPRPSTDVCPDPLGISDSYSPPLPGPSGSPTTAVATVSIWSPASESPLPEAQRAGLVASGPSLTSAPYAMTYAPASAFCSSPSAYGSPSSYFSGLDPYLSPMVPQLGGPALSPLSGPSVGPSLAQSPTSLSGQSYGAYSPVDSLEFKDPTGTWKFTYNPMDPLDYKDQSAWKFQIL
# ELF1, sequence (P32519 whole entry): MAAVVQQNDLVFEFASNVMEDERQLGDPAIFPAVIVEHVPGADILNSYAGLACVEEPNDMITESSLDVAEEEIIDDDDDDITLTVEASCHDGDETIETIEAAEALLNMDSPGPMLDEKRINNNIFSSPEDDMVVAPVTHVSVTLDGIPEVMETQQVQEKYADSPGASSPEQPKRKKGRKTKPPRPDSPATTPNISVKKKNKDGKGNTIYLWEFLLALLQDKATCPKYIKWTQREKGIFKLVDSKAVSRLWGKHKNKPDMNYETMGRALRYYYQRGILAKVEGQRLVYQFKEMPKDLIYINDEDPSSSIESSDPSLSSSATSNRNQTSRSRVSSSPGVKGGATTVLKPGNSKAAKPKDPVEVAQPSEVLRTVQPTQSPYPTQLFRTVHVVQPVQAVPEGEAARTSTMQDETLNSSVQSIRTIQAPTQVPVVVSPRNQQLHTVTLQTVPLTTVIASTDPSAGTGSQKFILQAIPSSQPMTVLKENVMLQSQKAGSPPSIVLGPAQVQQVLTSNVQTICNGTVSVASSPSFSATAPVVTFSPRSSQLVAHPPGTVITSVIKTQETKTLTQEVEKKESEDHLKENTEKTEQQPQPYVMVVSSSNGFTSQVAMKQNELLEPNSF
# SPIB, sequence (Q01892 whole entry): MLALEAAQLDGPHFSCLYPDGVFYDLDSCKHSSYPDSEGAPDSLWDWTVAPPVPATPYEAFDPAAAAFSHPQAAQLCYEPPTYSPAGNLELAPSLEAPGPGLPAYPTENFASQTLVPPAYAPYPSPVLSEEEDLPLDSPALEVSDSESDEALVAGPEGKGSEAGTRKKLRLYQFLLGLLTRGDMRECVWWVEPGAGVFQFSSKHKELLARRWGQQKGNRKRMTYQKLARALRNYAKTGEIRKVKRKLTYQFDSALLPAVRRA
# HSF1, sequence (Q00613 whole entry): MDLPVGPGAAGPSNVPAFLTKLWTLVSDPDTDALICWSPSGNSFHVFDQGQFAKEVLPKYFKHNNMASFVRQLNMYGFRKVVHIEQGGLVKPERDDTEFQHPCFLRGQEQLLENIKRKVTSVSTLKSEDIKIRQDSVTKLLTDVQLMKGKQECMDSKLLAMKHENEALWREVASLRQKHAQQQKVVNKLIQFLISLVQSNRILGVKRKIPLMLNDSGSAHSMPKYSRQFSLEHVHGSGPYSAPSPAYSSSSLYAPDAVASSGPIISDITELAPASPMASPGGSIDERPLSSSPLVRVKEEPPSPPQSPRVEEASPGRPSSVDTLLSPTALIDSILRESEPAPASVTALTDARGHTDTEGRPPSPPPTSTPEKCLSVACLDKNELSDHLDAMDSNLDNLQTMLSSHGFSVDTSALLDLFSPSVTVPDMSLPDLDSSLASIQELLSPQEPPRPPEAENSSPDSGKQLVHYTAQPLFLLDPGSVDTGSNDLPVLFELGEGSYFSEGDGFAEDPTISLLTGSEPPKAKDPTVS
sequence,measurement,setting,value
CTTAGG,binding signal,[1],"1.1 fold enrichment (6-mer frequency, TF over GST control)"
same,binding signal,[2],"1.12 fold enrichment (6-mer frequency, TF over GST control)"
same,binding signal,[3],"1.15 fold enrichment (6-mer frequency, TF over GST control)"
same,binding signal,[4],"1.19 fold enrichment (6-mer frequency, TF over GST control)"
same,binding signal,[5],"1.17 fold enrichment (6-mer frequency, TF over GST control)"
same,binding signal,[6],"1.14 fold enrichment (6-mer frequency, TF over GST control)"
same,binding signal,[7],"1.09 fold enrichment (6-mer frequency, TF over GST control)"
same,binding signal,[8],"1.08 fold enrichment (6-mer frequency, TF over GST control)"
same,binding signal,[9],"1.05 fold enrichment (6-mer frequency, TF over GST control)"
same,binding signal,[10],"1.11 fold enrichment (6-mer frequency, TF over GST control)"
same,binding signal,[11],"1.15 fold enrichment (6-mer frequency, TF over GST control)"
same,binding signal,[12],"1.29 fold enrichment (6-mer frequency, TF over GST control)"
same,binding signal,[13],"1.3 fold enrichment (6-mer frequency, TF over GST control)"
same,binding signal,[14],"1.16 fold enrichment (6-mer frequency, TF over GST control)"
same,binding signal,[15],"1.04 fold enrichment (6-mer frequency, TF over GST control)"
same,binding signal,[16],"1.23 fold enrichment (6-mer frequency, TF over GST control)"
same,binding signal,[17],"1.49 fold enrichment (6-mer frequency, TF over GST control)"
same,binding signal,[18],"1.8 fold enrichment (6-mer frequency, TF over GST control)"
same,binding signal,[19],"1.19 fold enrichment (6-mer frequency, TF over GST control)"
